Experimental data: PubChem BioAssay (NCI)
Compounds without any hit were thinned out: in the full panel of roughly 79,000, 15% have a hit. Unmarked numbers belong to inactive results. Calls of active or inactive are those of the source. Rule as the data show it: active = growth inhibition above about 70%; inactive = the rest.

Legend:
[1] = NCI Yeast Anticancer Drug Screen. Data for the rad50 strain (AID 155);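 also: 0% = growth of vehicle-only cultures of the same strain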; conditions: S. cerevisiae rad50 strain growth inhibition, hits give high values
In short: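 Inhibition values express reduced yeast growth in compound-treated cultures relative to vehicle-treated controls.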

[2] = NCI Yeast Anticancer Drug Screen. Data for the mec2-1 strain (AID 157); conditions: S. cerevisiae mec2-1 strain, hits give high values
In short: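 Readout is yeast growth inhibition, normalised to vehicle-treated controls, in the mec2-1 strain exposed to compound.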

[3] = NCI Yeast Anticancer Drug Screen. Data for the sgs1 mgt1 strain (AID 161);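 also: 0% = growth of cultures given vehicle only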; conditions: S. cerevisiae sgs1 mgt1 strain, hits give high values
In short: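 This yeast growth screen uses a strain with defined DNA-repair lesions; compound-treated growth is compared with vehicle-treated growth.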

[4] = NCI Yeast Anticancer Drug Screen. Data for the cln2 rad14 strain (AID 165);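 also: 0% = growth equal to vehicle treated cultures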; conditions: S. cerevisiae cln2 rad14 strain, hits give high values
In short: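 Relative to vehicle controls, growth inhibition of compound-treated cln2 rad14 yeast was recorded.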

[5] = NCI Yeast Anticancer Drug Screen. Data for the bub3 strain (AID 167); conditions: S. cerevisiae bub3 mutant strain, hits give high values
In short: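 Steps: expose the mutant yeast strain to compound; grow alongside vehicle-treated cultures; measure growth; express inhibition against the vehicle cultures.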

[6] = NCI Yeast Anticancer Drug Screen. Data for the mlh1 rad18 strain (AID 175); conditions: S. cerevisiae mlh1 rad18 strain growth inhibition, hits give high values
In short: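 Test agents were incubated with a yeast strain of defined genotype (DNA damage repair defect). Inhibition of growth was derived by comparison with vehicle-exposed cultures.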

[7] = at 5.0 µM (retest, dose inferred, filed as 0.5)
[8] = at 50.0 µM (retest, dose inferred, filed as 5.0)

CN=C(N)N/N=C(\C)c1ccc2c(c1)Cc1cc(Cl)ccc1-2
growth inhibition [1, 7]: 34% | growth inhibition [1, 8]: 37% | growth inhibition ([1]; at 50.0 µM): 98.8% (active) | growth inhibition [2, 7]: 16% | growth inhibition [2, 8]: 38% | growth inhibition ([2]; at 50.0 µM): 97% (active) | growth inhibition [3, 7]: 13% | growth inhibition [3, 8]: 97% (active) | growth inhibition ([3]; at 50.0 µM): 98.7% (active) | growth inhibition [4, 7]: 8% | growth inhibition [4, 8]: 56% | growth inhibition ([4]; at 50.0 µM): 93.1% (active) | growth inhibition [5, 7]: 7% | growth inhibition [5, 8]: 90% (active) | growth inhibition ([5]; at 50.0 µM): 98.7% (active) | growth inhibition [6, 7]: 9% | growth inhibition [6, 8]: 97% (active) | growth inhibition ([6]; at 50.0 µM): 98.5% (active)

O=c1[nH]c(CN2CCCCC2)nn1-c1ccccc1
growth inhibition [1, 7]: -1% | growth inhibition [1, 8]: 3% | growth inhibition ([1]; at 50.0 µM): 8.25% | growth inhibition [2, 7]: 0% | growth inhibition [2, 8]: 3% | growth inhibition ([2]; at 50.0 µM): 10.1% | growth inhibition [3, 7]: -1% | growth inhibition [3, 8]: 1% | growth inhibition ([3]; at 50.0 µM): 9.75% | growth inhibition [4, 7]: 4% | growth inhibition [4, 8]: -1% | growth inhibition ([4]; at 50.0 µM): 69.4% | growth inhibition [5, 7]: 0% | growth inhibition [5, 8]: -4% | growth inhibition ([5]; at 50.0 µM): 14.6% | growth inhibition [6, 7]: -2% | growth inhibition [6, 8]: 1% | growth inhibition ([6]; at 50.0 µM): 2.45%

CS(=O)(=O)OCCN(CCOS(C)(=O)=O)c1ccc(C=Nc2ccc3oc(=O)ccc3c2)cc1
growth inhibition [1, 7]: 32% | growth inhibition [1, 8]: 97% (active) | growth inhibition ([1]; at 50.0 µM): 52.1% | growth inhibition [2, 7]: 35% | growth inhibition [2, 8]: 95% (active) | growth inhibition ([2]; at 50.0 µM): 77.1% (active) | growth inhibition [3, 7]: 22% | growth inhibition [3, 8]: 86% (active) | growth inhibition ([3]; at 50.0 µM): 65.2% | growth inhibition [4, 7]: 13% | growth inhibition [4, 8]: 77% (active) | growth inhibition ([4]; at 50.0 µM): 22.4% | growth inhibition [5, 7]: -4% | growth inhibition [5, 8]: 14% | growth inhibition ([5]; at 50.0 µM): 40.1% | growth inhibition [6, 7]: 72% (active) | growth inhibition [6, 8]: 97% (active) | growth inhibition ([6]; at 50.0 µM): 88.7% (active)

CCCCCCCCCCCCCCCCCC[n+]1cccc(C(=O)c2ccccc2)c1
growth inhibition [1, 7]: 58% | growth inhibition [1, 8]: 99% (active) | growth inhibition ([1]; at 50.0 µM): 99.3% (active) | growth inhibition [2, 7]: 92% (active) | growth inhibition [2, 8]: 100% (active) | growth inhibition ([2]; at 50.0 µM): 99.5% (active) | growth inhibition [3, 7]: 97% (active) | growth inhibition [3, 8]: 99% (active) | growth inhibition ([3]; at 50.0 µM): 99.5% (active) | growth inhibition [4, 7]: 56% | growth inhibition [4, 8]: 98% (active) | growth inhibition ([4]; at 50.0 µM): 97.3% (active) | growth inhibition [5, 7]: 68% | growth inhibition [5, 8]: 99% (active) | growth inhibition ([5]; at 50.0 µM): 98.7% (active) | growth inhibition [6, 7]: 98% (active) | growth inhibition [6, 8]: 99% (active) | growth inhibition ([6]; at 50.0 µM): 99.5% (active)

C=C(CN1CCOCC1)C(=O)c1ccccc1
growth inhibition [1, 7]: -23% | growth inhibition [1, 8]: 66% | growth inhibition ([1]; at 50.0 µM): 74.5% (active) | growth inhibition [2, 7]: 18% | growth inhibition [2, 8]: 80% (active) | growth inhibition ([2]; at 50.0 µM): 90.2% (active) | growth inhibition [3, 7]: 8% | growth inhibition [3, 8]: 73% (active) | growth inhibition ([3]; at 50.0 µM): 85.5% (active) | growth inhibition [4, 7]: -16% | growth inhibition [4, 8]: 24% | growth inhibition ([4]; at 50.0 µM): 60.9% | growth inhibition [5, 7]: 3% | growth inhibition [5, 8]: 72% (active) | growth inhibition ([5]; at 50.0 µM): 91% (active) | growth inhibition [6, 7]: -13% | growth inhibition [6, 8]: 92% (active) | growth inhibition ([6]; at 50.0 µM): 95% (active)

O=C(Nc1ccc(Cl)cc1)Nc1cc(Cl)ccc1O
growth inhibition [1, 7]: -2% | growth inhibition [1, 8]: 22% | growth inhibition ([1]; at 50.0 µM): 93% (active) | growth inhibition [2, 7]: 0% | growth inhibition [2, 8]: 35% | growth inhibition ([2]; at 50.0 µM): 96.2% (active) | growth inhibition [3, 7]: -1% | growth inhibition [3, 8]: 28% | growth inhibition ([3]; at 50.0 µM): 90.3% (active) | growth inhibition [4, 7]: -8% | growth inhibition [4, 8]: 27% | growth inhibition ([4]; at 50.0 µM): 94% (active) | growth inhibition [5, 7]: -4% | growth inhibition [5, 8]: 19% | growth inhibition ([5]; at 50.0 µM): 96.5% (active) | growth inhibition [6, 7]: -3% | growth inhibition [6, 8]: 30% | growth inhibition ([6]; at 50.0 µM): 97.5% (active)

Cc1cc(Oc2nc(Cl)nc(C(Cl)(Cl)Cl)c2Cl)cc(C)c1N(C)C (tested in a mixture with another compound)
growth inhibition [1, 7]: -5% | growth inhibition [1, 8]: 10% | growth inhibition ([1]; at 50.0 µM): 92.8% (active) | growth inhibition [2, 7]: -6% | growth inhibition [2, 8]: -3% | growth inhibition ([2]; at 50.0 µM): 95.8% (active) | growth inhibition [3, 7]: -2% | growth inhibition [3, 8]: 10% | growth inhibition ([3]; at 50.0 µM): 95.5% (active) | growth inhibition [4, 7]: -12% | growth inhibition [4, 8]: -9% | growth inhibition ([4]; at 50.0 µM): 91.9% (active) | growth inhibition [5, 7]: 7% | growth inhibition [5, 8]: 30% | growth inhibition ([5]; at 50.0 µM): 92.6% (active) | growth inhibition [6, 7]: -8% | growth inhibition [6, 8]: -5% | growth inhibition ([6]; at 50.0 µM): 95.7% (active)

C/C(=N\NC(=O)C[n+]1ccccc1)c1sc(-c2nc(C)c(/C(C)=N/NC(=O)C[n+]3ccccc3)s2)nc1C
growth inhibition [1, 7]: 95% (active) | growth inhibition [1, 8]: 97% (active) | growth inhibition ([1]; at 50.0 µM): 97.2% (active) | growth inhibition [2, 7]: 97% (active) | growth inhibition [2, 8]: 99% (active) | growth inhibition ([2]; at 50.0 µM): 96.8% (active) | growth inhibition [3, 7]: 98% (active) | growth inhibition [3, 8]: 97% (active) | growth inhibition ([3]; at 50.0 µM): 96.9% (active) | growth inhibition [4, 7]: 92% (active) | growth inhibition [4, 8]: 97% (active) | growth inhibition ([4]; at 50.0 µM): 93% (active) | growth inhibition [5, 7]: 95% (active) | growth inhibition [5, 8]: 97% (active) | growth inhibition ([5]; at 50.0 µM): 96.8% (active) | growth inhibition [6, 7]: 93% (active) | growth inhibition [6, 8]: 98% (active) | growth inhibition ([6]; at 50.0 µM): 96.4% (active)

Cc1ccc(N2CCN(c3c(N)cncc3Br)CC2)cc1
growth inhibition [1, 7]: -4% | growth inhibition [1, 8]: -4% | growth inhibition ([1]; at 50.0 µM): 94% (active) | growth inhibition [2, 7]: 6% | growth inhibition [2, 8]: 14% | growth inhibition ([2]; at 50.0 µM): 97.3% (active) | growth inhibition [3, 7]: 0% | growth inhibition [3, 8]: 18% | growth inhibition ([3]; at 50.0 µM): 92.8% (active) | growth inhibition [4, 7]: 0% | growth inhibition [4, 8]: -15% | growth inhibition ([4]; at 50.0 µM): 46.5% | growth inhibition [5, 7]: 19% | growth inhibition [5, 8]: 71% (active) | growth inhibition ([5]; at 50.0 µM): 96% (active) | growth inhibition [6, 7]: -4% | growth inhibition [6, 8]: -1% | growth inhibition ([6]; at 50.0 µM): 90.8% (active)

CCCCCCCCCCCCCCCC(=O)N1CC[N+](C)(C)CC1
growth inhibition [1, 7]: 34% | growth inhibition [1, 8]: 99% (active) | growth inhibition ([1]; at 50.0 µM): 99.3% (active) | growth inhibition [2, 7]: 5% | growth inhibition [2, 8]: 100% (active) | growth inhibition ([2]; at 50.0 µM): 99.6% (active) | growth inhibition [3, 7]: 73% (active) | growth inhibition [3, 8]: 99% (active) | growth inhibition ([3]; at 50.0 µM): 60% | growth inhibition [4, 7]: 5% | growth inhibition [4, 8]: 99% (active) | growth inhibition ([4]; at 50.0 µM): 98.2% (active) | growth inhibition [5, 7]: 16% | growth inhibition [5, 8]: 99% (active) | growth inhibition ([5]; at 50.0 µM): 99.2% (active) | growth inhibition [6, 7]: -34% | growth inhibition [6, 8]: 99% (active) | growth inhibition ([6]; at 50.0 µM): 99.5% (active)
